Calls of active or inactive are those of the source. Rule for the calls: active = hit-call score of the fitted dose curve at least 0.9, where 1 is the maximum; inactive = score below 0.9.

Holding throughout (details): mRNA level, 48 h; actives raise or lower the signal
Read-out in assay [1]: Bcl-2 (BAX) gene, BAX (gene 581)
The assay is described as follows: LTEA_HepaRG_BAX: Life Technologies and Expression Analysis (LTEA) Assay for Bcl-2 (BAX) gene using HepaRG (AID 2283470). Summed up:
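qRT-PCR read-out of BAX mRNA, normalized to three housekeeping genes, after 48 h chemical exposure of human HepaRG cells in serum-free induction medium; eight-point half-log series, top 100 uM, 0.5% DMSO vehicle; bidirectional fit versus DMSO.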

Read-out in assay [2]: adenosine kinase (ADK) gene, ADK (gene 132)
Kind of assay: LTEA_HepaRG_ADK: Life Technologies and Expression Analysis (LTEA) Assay for adenosine kinase (ADK) gene using HepaRG (AID 2283471). A digest of the protocol:
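HepaRG (human liver), 48 h chemical exposure, 8-pt half-log series, top 100 uM, 0.5% DMSO vehicle. Readout: ADK mRNA by qRT-PCR vs housekeeping genes; bidirectional curve fit relative to DMSO baseline.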

Read-out in assay [3]: Alpha-fetoprotein (AFP) gene, AFP (gene 174)
Kind of assay: LTEA_HepaRG_AFP: Life Technologies and Expression Analysis (LTEA) Assay for Alpha-fetoprotein (AFP) gene using HepaRG (AID 2283472). A digest of the protocol:
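qRT-PCR (Fluidigm TaqMan) readout of AFP transcript, normalized to three housekeeping genes, fitted bidirectionally against 0.5% DMSO baseline. HepaRG cells received chemicals for 48 h in serum-free induction medium, top concentration 100 uM, half-log steps.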

Read-out in a further assay: BCL2L11 (gene 10018)
Kind of assay: LTEA_HepaRG_BCL2L11: Life Technologies and Expression Analysis (LTEA) Assay for Bcl-2 (BCL2L11) gene using HepaRG (AID 2283473). Summed up:
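Differentiated human HepaRG cells in serum-free induction medium were exposed in duplicate for 48 h to eight concentrations (top 100 uM, half-log steps, 0.5% DMSO). BCL2L11 mRNA was quantified by TaqMan qRT-PCR, normalized to ACTB/GAPDH/POLR2A, bidirectional fit versus DMSO.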

Read-out in assay [4]: Apolipoprotein A-V (APOA5) gene, APOA5 (gene 116519)
The assay is described as follows: LTEA_HepaRG_APOA5: Life Technologies and Expression Analysis (LTEA) Assay for Apolipoprotein A-V (APOA5) gene using HepaRG (AID 2283474). A digest of the protocol: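 Differentiated human HepaRG cells were exposed in duplicate for 48 h to eight half-log concentrations from 100 uM in 0.5% DMSO. APOA5 mRNA was quantified by TaqMan qRT-PCR, normalized to ACTB, GAPDH and POLR2A, and fitted bidirectionally against DMSO.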

Read-out in assay [5]: Apoptosis regulator Bcl-2 (Homo sapiens) (UniProt P10415)
The assay is described as follows: LTEA_HepaRG_BCL2: Life Technologies and Expression Analysis (LTEA) Assay for Bcl-2 gene using HepaRG (AID 2283475). A digest of the protocol: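 qRT-PCR read-out (Fluidigm TaqMan) of BCL2 transcript, normalised to three housekeeping genes, after 48 h chemical exposure of HepaRG cells; 8-point half-log series, top 100 uM, 0.5% DMSO vehicle. Gain or loss of signal fitted relative to DMSO baseline.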

Read-out in assay [6]: Bcl-2 (BID) gene, BID (gene 637)
Kind of assay: LTEA_HepaRG_BID: Life Technologies and Expression Analysis (LTEA) Assay for Bcl-2 (BID) gene using HepaRG (AID 2283476). Summed up:
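HepaRG, 48 h exposure, 8-pt half-log series, top 100 uM, 0.5% DMSO vehicle, duplicates. Readout: BID mRNA by TaqMan qRT-PCR; housekeeping-normalized; bidirectional curve fit vs DMSO baseline.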

Read-out in another assay: Caspase-3 (Homo sapiens) (UniProt P42574)
Kind of assay: LTEA_HepaRG_CASP3: Life Technologies and Expression Analysis (LTEA) Assay for cysteine-aspartic acid protease (CASP3) using HepaRG (AID 2283477). A digest of the protocol:
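Differentiated human HepaRG cells in serum-free induction medium were exposed 48 h to 8-point half-log concentrations from 100 uM (0.5% DMSO vehicle). CASP3 mRNA was measured by qRT-PCR, normalised to ACTB, GAPDH and POLR2A, with bidirectional fitting against DMSO.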

Read-out in assay [7]: Cytochrome P450 (CYP24A1), CYP24A1 (gene 1591)
Kind of assay: LTEA_HepaRG_CYP24A1: Life Technologies and Expression Analysis (LTEA) Assay for Cytochrome P450 (CYP24A1) using HepaRG (AID 2283478). A digest of the protocol:
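Differentiated HepaRG cells, pre-cultured 48 h, were exposed in duplicate for 48 h in serum-free induction medium to 8 half-log concentrations (top 100 uM, 0.5% DMSO). CYP24A1 mRNA was quantified by TaqMan qRT-PCR, normalized to ACTB/GAPDH/POLR2A, fitted bidirectionally versus DMSO.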

Read-out in assay [8]: Cytochrome P450 (CYP1A2), CYP1A2 (gene 1544)
Kind of assay: LTEA_HepaRG_CYP1A2: Life Technologies and Expression Analysis (LTEA) Assay for Cytochrome P450 (CYP1A2) using HepaRG (AID 2283479). Summed up: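 Differentiated human HepaRG cells in serum-free induction medium were exposed in duplicate for 48 h to 8-point half-log concentrations up to 100 uM in 0.5% DMSO. CYP1A2 mRNA measured by qRT-PCR, normalized to ACTB, GAPDH, POLR2A; bidirectional fit vs DMSO.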

Read-out in assay [9]: cysteine-aspartic acid protease (CASP8), CASP8 (gene 841)
Kind of assay: LTEA_HepaRG_CASP8: Life Technologies and Expression Analysis (LTEA) Assay for cysteine-aspartic acid protease (CASP8) using HepaRG (AID 2283480). A digest of the protocol: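 CASP8 transcript measured by TaqMan qRT-PCR with ACTB/GAPDH/POLR2A normalization, after 48 h chemical exposure of HepaRG cells in serum-free induction medium. Eight concentrations, top 100 uM, half-log steps, 0.5% DMSO vehicle; fits in both directions versus DMSO.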

Read-out in assay [10]: Cytochrome P450 (CYP2B6), CYP2B6 (gene 1555)
Kind of assay: LTEA_HepaRG_CYP2B6: Life Technologies and Expression Analysis (LTEA) Assay for Cytochrome P450 (CYP2B6) using HepaRG (AID 2283481). Summed up:
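Differentiated HepaRG cells, serum-free induction medium, exposed 48 h in duplicate to 8-point half-log concentrations from 100 uM in 0.5% DMSO. CYP2B6 mRNA by qRT-PCR, normalized to ACTB, GAPDH, POLR2A; bidirectional fit versus DMSO.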

Read-out in assay [11]: Cytochrome P450 2C19 (Homo sapiens) (UniProt P33261)
Kind of assay: LTEA_HepaRG_CYP2C19: Life Technologies and Expression Analysis (LTEA) Assay for CYP2C19 using HepaRG (AID 2283482). Summed up: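 Differentiated human HepaRG cells were exposed for 48 h in serum-free induction medium to 8 concentrations (top 100 uM, half-log steps, 0.5% DMSO). CYP2C19 mRNA was measured by qRT-PCR, normalized to ACTB/GAPDH/POLR2A, and fitted bidirectionally against DMSO.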

Read-out in the next assay: CYP2C8 (gene 1558)
Kind of assay: LTEA_HepaRG_CYP2C8: Life Technologies and Expression Analysis (LTEA) Assay for CYP2C8 using HepaRG (AID 2283483). A digest of the protocol:
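CYP2C8 expression measured by TaqMan qRT-PCR and normalized to three housekeeping genes. HepaRG cultures were treated for 48 h with an eight-point half-log series topping at 100 uM, vehicle 0.5% DMSO, duplicates; fitted both directions against DMSO.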

Read-out in the next assay: CYP2C9 (gene 1559)
The assay is described as follows: LTEA_HepaRG_CYP2C9: Life Technologies and Expression Analysis (LTEA) Assay for CYP2C9 using HepaRG (AID 2283484). A digest of the protocol:
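CYP2C9 transcript level, quantified by TaqMan qRT-PCR against three housekeeping genes, was fitted bidirectionally relative to 0.5% DMSO. HepaRG cultures were treated 48 h, in duplicate, at eight half-log concentrations topping at 100 uM.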

Read-out in a further assay: CYP2E1 (gene 1571)
Kind of assay: LTEA_HepaRG_CYP2E1: Life Technologies and Expression Analysis (LTEA) Assay for CYP2E1 using HepaRG (AID 2283485). A digest of the protocol:
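CYP2E1 transcript was measured by TaqMan qRT-PCR in human HepaRG cultures after 48 h chemical exposure (top 100 uM, half-log steps, 0.5% DMSO vehicle). Housekeeping-gene normalization; gain or loss fitted relative to DMSO baseline.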

Read-out in assay [12]: Pro-epidermal growth factor (Homo sapiens) (UniProt P01133)
The assay is described as follows: LTEA_HepaRG_EGF: Life Technologies and Expression Analysis (LTEA) Assay for Epidermal growth factor (EGF) using HepaRG (AID 2283489). A digest of the protocol:
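Differentiated human HepaRG cells, plated 48 h then switched to serum-free induction medium, were exposed for 48 h to test chemicals (8-point half-log series, top 100 uM, 0.5% DMSO). EGF mRNA was quantified by qRT-PCR, normalized to ACTB, GAPDH, POLR2A.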

Read-out in another assay: CYP4A11 (gene 1579)
The assay is described as follows: LTEA_HepaRG_CYP4A11: Life Technologies and Expression Analysis (LTEA) Assay for CYP4A11 using HepaRG (AID 2283486). A digest of the protocol: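 Differentiated HepaRG cells, serum-free induction medium, exposed 48 h in duplicate to 8-point half-log series from 100 uM in 0.5% DMSO. CYP4A11 mRNA measured by qRT-PCR, normalized to ACTB, GAPDH, POLR2A; bidirectional fit versus DMSO.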

Read-out in assay [13]: Cytochrome P450 3A4 (Homo sapiens) (UniProt P08684)
Kind of assay: LTEA_HepaRG_CYP3A4: Life Technologies and Expression Analysis (LTEA) Assay for CYP3A4 using HepaRG (AID 2283487). A digest of the protocol: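 CYP3A4 transcript measured by TaqMan qRT-PCR and normalized to three housekeeping genes after 48 h chemical exposure of human HepaRG cells. Top concentration 100 uM, half-log steps, 0.5% DMSO vehicle; gain or loss fitted against DMSO baseline.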

Read-out in assay [14]: DNA damage-inducible transcript 3 (DDIT3), DDIT3 (gene 1649)
The assay is described as follows: LTEA_HepaRG_DDIT3: Life Technologies and Expression Analysis (LTEA) Assay for DNA damage-inducible transcript 3 (DDIT3) using HepaRG (AID 2283488). Summed up: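 qRT-PCR readout (Fluidigm TaqMan), housekeeping-normalized to ACTB, GAPDH, POLR2A. HepaRG cells, 48 h exposure, 8-point half-log series from 100 uM in 0.5% DMSO, duplicates. Gain or loss of signal fitted against DMSO baseline.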

Sequence of Apoptosis regulator Bcl-2 (Homo sapiens) (P10415 whole entry, looked up): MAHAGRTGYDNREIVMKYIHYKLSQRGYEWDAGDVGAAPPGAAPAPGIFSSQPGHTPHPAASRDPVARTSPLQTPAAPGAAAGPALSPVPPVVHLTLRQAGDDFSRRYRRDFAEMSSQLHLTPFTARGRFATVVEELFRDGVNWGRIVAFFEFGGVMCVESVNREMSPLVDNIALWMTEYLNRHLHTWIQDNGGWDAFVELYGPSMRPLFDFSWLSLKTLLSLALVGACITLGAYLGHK
Sequence of Cytochrome P450 2C19 (Homo sapiens) (P33261 whole entry, looked up): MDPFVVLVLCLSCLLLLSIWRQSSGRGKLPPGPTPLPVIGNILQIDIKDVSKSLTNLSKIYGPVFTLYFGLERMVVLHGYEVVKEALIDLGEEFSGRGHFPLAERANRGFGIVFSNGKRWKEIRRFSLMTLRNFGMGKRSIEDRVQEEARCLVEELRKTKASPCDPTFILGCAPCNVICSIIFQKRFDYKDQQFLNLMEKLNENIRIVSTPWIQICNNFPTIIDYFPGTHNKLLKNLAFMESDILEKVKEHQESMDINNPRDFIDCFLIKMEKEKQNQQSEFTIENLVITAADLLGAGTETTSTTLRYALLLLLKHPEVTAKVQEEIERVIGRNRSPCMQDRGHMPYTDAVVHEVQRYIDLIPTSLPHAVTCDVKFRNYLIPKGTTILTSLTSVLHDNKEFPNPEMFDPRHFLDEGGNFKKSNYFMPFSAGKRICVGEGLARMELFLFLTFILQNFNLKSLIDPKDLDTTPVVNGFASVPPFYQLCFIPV
Sequence of Caspase-3 (Homo sapiens) (P42574 whole entry, looked up): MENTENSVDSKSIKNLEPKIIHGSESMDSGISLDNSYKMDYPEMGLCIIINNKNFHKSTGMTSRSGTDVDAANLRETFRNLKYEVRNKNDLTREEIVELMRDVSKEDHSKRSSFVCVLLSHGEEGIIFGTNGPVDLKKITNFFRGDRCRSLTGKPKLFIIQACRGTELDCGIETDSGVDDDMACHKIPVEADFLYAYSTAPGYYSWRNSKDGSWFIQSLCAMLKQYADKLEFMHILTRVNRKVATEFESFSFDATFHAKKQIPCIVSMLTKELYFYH
Sequence of Cytochrome P450 3A4 (Homo sapiens) (P08684 whole entry, looked up): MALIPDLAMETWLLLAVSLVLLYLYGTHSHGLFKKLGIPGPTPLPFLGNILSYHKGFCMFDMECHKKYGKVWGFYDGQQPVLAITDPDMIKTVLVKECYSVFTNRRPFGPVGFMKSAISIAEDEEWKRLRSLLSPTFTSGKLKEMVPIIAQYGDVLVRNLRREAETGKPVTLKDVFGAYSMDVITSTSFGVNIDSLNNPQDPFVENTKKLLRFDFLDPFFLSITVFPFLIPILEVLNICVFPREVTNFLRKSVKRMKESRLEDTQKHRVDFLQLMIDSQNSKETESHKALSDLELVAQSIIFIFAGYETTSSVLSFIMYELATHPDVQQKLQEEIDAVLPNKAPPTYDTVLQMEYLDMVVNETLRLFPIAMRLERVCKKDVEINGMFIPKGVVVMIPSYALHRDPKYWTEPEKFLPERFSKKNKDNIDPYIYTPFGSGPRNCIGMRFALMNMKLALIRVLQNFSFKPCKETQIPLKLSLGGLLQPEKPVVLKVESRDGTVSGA

For the compound `CCCC(=O)O`, the result (in assay [1]; in assay [2]; in assay [3]; in the assay with BCL2L11 (gene 10018); in [4]; in assay [5]) was inactive. Also, the outcome (in assay [6]; with Caspase-3 (Homo sapiens); in assay [7]; in assay [8]; in assay [9]; in [10]) was inactive. In addition, the call (in assay [11]; in the assay with CYP2C8 (gene 1558); in the assay with CYP2C9 (gene 1559); in the assay with CYP2E1 (gene 1571); in assay [12]) was inactive.

Regarding `CC1=C(C)S(=O)(=O)CCS1(=O)=O`, the AC50 in assay [1] is 50 µM (active); in assay [2], 0.277 µM (active); in assay [3], 80.3 µM (active); in [5], 88.4 µM (active); with Caspase-3 (Homo sapiens) it was 69.8 µM (active); in assay [8] it was 9.92 µM (active). Also, the AC50 in assay [10] is 89 µM (active); in assay [11], 88 µM (active); in the assay with CYP2C9 (gene 1559) it was 87.7 µM (active); in the assay with CYP4A11 (gene 1579) it was 89.5 µM (active); in assay [13], 50 µM (active); in assay [12], 12 µM (active). Further, the compound was called inactive (in the assay with BCL2L11 (gene 10018); in assay [6]; in assay [7]; in [9]; in the assay with CYP2C8 (gene 1558); in the assay with CYP2E1 (gene 1571)). Also, the call in assay [14] was inactive.

On to `CCCCc1nc2cccnc2n1Cc1ccc(-c2ccccc2-c2nnn[nH]2)cc1`, for which the compound was called inactive (in assay [1]; in [2]; in the assay with BCL2L11 (gene 10018); in [5]; in assay [6]; in the assay with Caspase-3 (Homo sapiens)). For the same compound, the compound was called inactive (in assay [7]; in [8]; in [9]; in assay [11]; in the assay with CYP2C8 (gene 1558); in the assay with CYP2C9 (gene 1559)). Moreover, the outcome (with CYP4A11 (gene 1579); in assay [14]; in [12]) was inactive. Also, the figures for the concentration at half-maximal activity (AC50) (in assay [3]; in assay [10]; with CYP2E1 (gene 1571)) were 33.2 µM (active), 10.4 µM (active) and 28.6 µM (active), respectively.

For `Cc1cn([C@H]2C=C[C@@H](CO)O2)c(=O)[nH]c1=O`, the call in assay [1], in assay [2], in assay [3], in assay [4], in [5] and in assay [6] was inactive. Also, the outcome (with Caspase-3 (Homo sapiens); in [7]; in assay [8]; in assay [9]; in [11]; with CYP2C8 (gene 1558)) was inactive. Moreover, the result (with CYP2C9 (gene 1559); in the assay with CYP2E1 (gene 1571); in the assay with CYP4A11 (gene 1579); in assay [14]; in [12]) was inactive. Besides, the AC50 in [10] is 10.3 µM (active).

`CC(N)=O`: the compound was called inactive (in assay [1]; in assay [2]; in assay [3]; in the assay with BCL2L11 (gene 10018); in [5]; with Caspase-3 (Homo sapiens)). Further, the call (in assay [7]; in assay [8]; in assay [9]; in assay [10]; in assay [11]; with CYP2C8 (gene 1558)) was inactive. The result (in the assay with CYP2C9 (gene 1559); with CYP2E1 (gene 1571); in assay [14]; in [12]) was inactive. In [6], the AC50 is 0.321 µM (active).
